The text below walks through data of PubChem BioAssay AID720706 (Broad Institute, 2013).

The campaign covered roughly 350,000 compounds. About 5,500 (1.6%) were called active.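 The calls were made as follows: active = significant combined selectivity score with lowered wild-type GFP, culture density cut under 30%, mutant RFP and density less affected; inactive = any of these conditions unmet.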 The sample as a whole holds a higher share of actives than the screen did.

The nature of this assay: GFP drop in mixed WT/humanized-ribosome E. coli culture – GFP/RFP fluorescence, OD600, single point, bacterial rRNA inhibitor project, primary screen (AID 720706). The conditions noted are these: E. coli WT GFP vs humanized-ribosome RFP mutants, 24 h; GFP signal change (wild-type ribosome): stronger effect = lower value, DMSO median 0, no signal -100; OD600 change: measured here: OD600 growth, DMSO median 0, no signal -100; RFP signal change: measured here: RFP humanized mutant strains, DMSO median 0, no signal -100, concentration not given here.
Regarding `COc1ccc(NC(=O)Nc2ccc3c(c2)C(=O)N([C@H](C)CO)C[C@H](C)[C@@H](CN(C)Cc2ccc(C(=O)O)cc2)OCCCC[C@H](C)O3)cc1`, the GFP signal change (wild-type ribosome) is -0.806% (inactive), the OD600 change was determined as -1.43% and the RFP signal change is -1.16%.
`CC1CCCCC12NC(=O)N(CC(=O)OCC(=O)NCc1ccc(F)cc1)C2=O` (stereo unspecified): the GFP signal change (wild-type ribosome) was -2.84% (inactive), the OD600 change is -0.669% and the RFP signal change is -1.07%.
As to `COc1ccc(C#Cc2cnc3c(c2)C(=O)N([C@H](C)CO)C[C@H](C)[C@H](CN(C)S(=O)(=O)c2ccc(F)cc2)O3)cc1OC`, the GFP signal change (wild-type ribosome) was -1.5% (inactive), the OD600 change is 6.11% and the RFP signal change is 0.148%.
For the compound `Cc1ccc(S(=O)(=O)N(C)CC(=O)OCC(=O)N2CC(=O)Nc3ccccc32)cc1`, the GFP signal change (wild-type ribosome) is 2.71% (inactive), the OD600 change was -0.97% and the RFP signal change was 0.17%.
The like results for `CC(C)NC(=O)N1CCCCN2[C@@H](CO)[C@@H](c3ccc(C#C[C@@H](C)O)cc3)[C@@H]2C1` were, in that order, 5.76% (inactive), 13.1% and -1.96%.
`Cc1ccccc1OS(=O)(=O)c1cccc([N+](=O)[O-])c1`: the GFP signal change (wild-type ribosome) is -22.9% (active), the OD600 change was -15.1% and the RFP signal change was -4.54%.
In the same order, the values of `C[C@@H]1CCCCO[C@H](CN(C)C(=O)CCCN(C)C)[C@@H](C)CN([C@@H](C)CO)C(=O)c2cc(NC(=O)c3ccncc3)ccc2O1` are 3.33% (inactive), 12.1% and -1.91%.
`CC(NC(=O)c1ccco1)c1ccc2c(c1)OCO2` (stereo unspecified): the GFP signal change (wild-type ribosome) was -0.41% (inactive), the OD600 change is 4.91% and the RFP signal change is -2.06%.
The like results for `COc1ccc2c3c(n(C)c2c1)[C@@H](CO)NCC31CN(S(=O)(=O)c2cccc(C)c2)C1` were, in that order, -1.82% (inactive), -19.1% and 1.9%.
For `O=C(c1ccc(F)cc1)N1CC(=O)N2[C@H](CO)[C@H](c3ccc(-c4ccccc4F)cc3)[C@@H]2C1`, the GFP signal change (wild-type ribosome) was 0.409% (inactive), the OD600 change was -9.64% and the RFP signal change stood at 3.17%.
In the case of `CS(=O)(=O)N1CC2(C1)[C@H](c1ccccc1)[C@@H](CO)N2C(=O)c1ccccc1`, the GFP signal change (wild-type ribosome) is -2.24% (inactive), the OD600 change is 8.82% and the RFP signal change amounted to -1.96%.
Turning to `CCOC(=O)C1=C(N)N(c2ccc(C)cc2)C2=C(C(=O)CCC2)C1c1cccs1` (stereo unspecified), the GFP signal change (wild-type ribosome) was -21.7% (active), the OD600 change is -17.5% and the RFP signal change is 0.496%.
In the case of `C[C@@H]1CN([C@@H](C)CO)S(=O)(=O)c2ccc(-c3cccc(C(=O)N(C)C)c3)cc2O[C@@H]1CN(C)C(=O)Nc1ccccc1`, the GFP signal change (wild-type ribosome) is -9.2% (inactive), the OD600 change stood at -5.97% and the RFP signal change was -2.53%.
The like results for `COC(=O)c1cccc(NC(=O)c2cccc(N3C(=O)CCC3=O)c2)c1` were, in that order, 0.987% (inactive), 9.02% and 0.607%.
Take `Cc1cc(C(=O)COC(=O)C2CC2)c(C)n1-c1ccc(F)cc1`: the GFP signal change (wild-type ribosome) was -25.1% (active), the OD600 change is -8.48% and the RFP signal change was -5.46%.
Regarding `Cc1cc(C)c2cc(CN(Cc3cccs3)Cc3nnnn3CC3CCCO3)c(=O)[nH]c2c1` (stereo unspecified), the GFP signal change (wild-type ribosome) was -37.2% (active), the OD600 change is -22.2% and the RFP signal change is -2.73%.
For the compound `C[C@@H]1CN([C@@H](C)CO)S(=O)(=O)c2ccc(-c3ccncc3)cc2O[C@@H]1CN(C)C(=O)C1CCC1`, the GFP signal change (wild-type ribosome) is -1.91% (inactive), the OD600 change is 0.625% and the RFP signal change came out at -1.44%.
As for `CC(C)=C1SC(N2CCN(c3ccc(C)c(Cl)c3)CC2)=NC1=O`, the GFP signal change (wild-type ribosome) is -1.49% (inactive), the OD600 change was -2.03% and the RFP signal change amounted to -2.71%.
`O=C(C1CCCCC1)N1CC(=O)N2[C@H](CO)[C@H](c3ccc(-c4ccccc4F)cc3)[C@H]2C1`: the GFP signal change (wild-type ribosome) was -9.7% (inactive), the OD600 change was -39.9% and the RFP signal change was 0.225%.
In the same order, the values of `Cc1[nH]c2ccc(C(=O)N3CCN(C)CC3)cc2c1C` are 6.6% (inactive), 11% and 3.29%.
Turning to `COc1cccc(C(=O)N2C[C@@H]3[C@H](c4ccccc42)[C@H](CO)N3Cc2ccccc2F)c1`, the GFP signal change (wild-type ribosome) is -8.84% (inactive), the OD600 change is -21.6% and the RFP signal change stood at 1.94%.
The like results for `CC[C@]1(C(=O)OC)[C@H]2C(=O)N(Cc3ccccc3)C(=O)[C@H]2[C@H]2CN=C(SCc3ccccc3)N21` were, in that order, -30.1% (inactive), -42.8% and -8.47%.
As to `CC(C)[C@@H]1COCc2cnnn2CCC[C@H](C)C(=O)N1`, the GFP signal change (wild-type ribosome) was 1.6% (inactive), the OD600 change was 7.64% and the RFP signal change came to 1.53%.
In the same order, the values of `CC(C)NC(=O)NCC[C@H]1CC[C@@H](NS(=O)(=O)c2ccc(Oc3ccccc3)cc2)[C@@H](CO)O1` are -0.321% (inactive), -25.1% and -2%.
For the compound `C[C@@H]1CN([C@@H](C)CO)C(=O)Cc2cc(NC(=O)Nc3ccc(C(F)(F)F)cc3)ccc2O[C@H]1CN(C)Cc1ccc(C(=O)O)cc1`, the GFP signal change (wild-type ribosome) was -4.09% (inactive), the OD600 change is -39.2% and the RFP signal change was -9.85%.
For `CC(C)(C)C(c1nc2ccccc2[nH]1)n1c(Cc2csc3ccccc23)nc2ccccc21` (stereo unspecified), the GFP signal change (wild-type ribosome) is -9.17% (inactive), the OD600 change is -4.49% and the RFP signal change was 9.77%.
In the same order, the values of `O=C(Nc1cccc(Cl)c1)N1C[C@@H]2[C@H](c3ccccc31)[C@H](CO)N2Cc1ccncc1` are -19.3% (active), -14% and 2.23%.
The like results for `CC(C)NC(=O)N(C)C[C@H]1OCc2ccccc2-c2c(n(C)c3ccccc23)C(=O)N([C@H](C)CO)C[C@@H]1C` were, in that order, 0.94% (inactive), 5.88% and -4.42%.
In the same order, the values of `C[C@H]1CCCCO[C@@H](CN(C)Cc2ccncc2)[C@@H](C)CN([C@@H](C)CO)C(=O)c2cc(NC(=O)Nc3ccc(F)cc3)ccc2O1` are 1.44% (inactive), 2.48% and -0.987%.
As to `CCc1nc2ccccc2c(C(=O)OC2CCCCC2=O)c1C` (stereo unspecified), the GFP signal change (wild-type ribosome) is -34.4% (active), the OD600 change came to -20.5% and the RFP signal change is 3.94%.
In the same order, the values of `O=C(NC(=S)NC1CCS(=O)(=O)C1)c1cccc([N+](=O)[O-])c1` (stereo unspecified) are 3.91% (inactive), 8.03% and -1.87%.
In the same order, the values of `CCOc1ccc(N2C(=O)Nc3ccccc3C2(O)C(=O)NCc2ccco2)cc1` (stereo unspecified) are 2.27% (inactive), 2.6% and 0.0175%.
In the same order, the values of `CCCOc1ccc(F)cc1-c1cc(C(=O)Nc2ccc(F)c(Cl)c2)[nH]n1` are -11.9% (inactive), -20.4% and 8.72%.
Consider `CCN(CC)CCn1c2c(c(SCC(=O)Nc3nc4ccccc4s3)nc1=O)CCCC2`, for which the GFP signal change (wild-type ribosome) was -8.54% (inactive), the OD600 change was -9.96% and the RFP signal change worked out at 4.44%.
Regarding `CCOc1ccc(C2C3=C(CCCC3=O)N(CC(=O)O)C3=C2C(=O)CCC3)cc1`, the GFP signal change (wild-type ribosome) was 17.4% (inactive), the OD600 change is 6.44% and the RFP signal change was found to be -0.227%.
In the same order, the values of `COc1ccc(S(=O)(=O)N(C)C[C@@H]2OCCCC[C@@H](C)Oc3ccc(NS(C)(=O)=O)cc3C(=O)N([C@H](C)CO)C[C@@H]2C)cc1` are 2.26% (inactive), 6.89% and -2.21%.
In the same order, the values of `COc1ccc(CCNC(=O)c2cc3sccc3n2C)cc1OC` are -23.3% (active), -13% and -7.3%.
On to `CC(C)NC(=O)Nc1ccc2c(c1)C(=O)N([C@H](C)CO)C[C@@H](C)[C@H](CN(C)S(C)(=O)=O)O2`, for which the GFP signal change (wild-type ribosome) was 0.569% (inactive), the OD600 change is 1.03% and the RFP signal change is -2.66%.
`CCOC(=O)CSC1=C(C#N)C(c2ccco2)C(C(=O)OCc2ccccc2)=C(C)N1` (stereo unspecified): the GFP signal change (wild-type ribosome) is -26.5% (active), the OD600 change is -14.3% and the RFP signal change is -3.21%.
The like results for `Cn1c(=O)n(C)c2cc(NS(=O)(=O)c3ccc(F)cc3)ccc21` were, in that order, 0.225% (inactive), 0.76% and -4.92%.
As to `Cc1cccc(N=Nc2c(O)[nH]c3ccc(F)cc23)c1`, the GFP signal change (wild-type ribosome) was -28.8% (active), the OD600 change is 13.6% and the RFP signal change was 8.49%.
The like results for `Cc1nnc(SCC(=O)Nc2cccc(N)c2)n1-c1ccccc1` were, in that order, 6.38% (inactive), 12% and 4.46%.
